Z-score and composite z-score data for eight compounds are collected here from PubChem BioAssay.

Assay [1] has as its target NADPH oxidase 4 (Homo sapiens) (UniProt Q9NPH5). The assay is described as follows: compounds shifting NOX4 Amplex Red fluorescence – cell-based, HEK293-NOX4, tetracycline-induced, NOX inhibitor project, primary screen (AID 1160). The conditions noted are these: HEK293-NOX4, Amplex Red H2O2 fluorescence, 45 min; higher = more signal, called active from +8 up or from −8 down.

Assay [2] has as its target NADPH oxidase 5 (Homo sapiens) (UniProt Q96PH1). In words: compounds shifting NOX5 Amplex Red fluorescence – cell-based, HEK293-NOX5, NOX inhibitor project, primary screen (AID 1161). The conditions noted are these: HEK293-NOX5, ionomycin, 45 min, higher = more signal.
The nature of assay [3]: compound effects on lung adenocarcinoma cell viability – A549, calcein-AM fluorescence, 48 h, basal, profiling panel (AID 1162). Further: test concentration not given here. The conditions noted are these: higher = more signal.
Assay [4] in a line: compound effects on differentiated 3T3-L1 adipocyte viability – cell-based, 3T3-L1 adipocytes, calcein-AM fluorescence, 48 h, basal, profiling panel (AID 1163). Further: test concentration not given here. The conditions noted are these: 3T3-L1 adipocytes viability, higher = more signal.
The nature of assay [5]: compound effects on hepatocellular carcinoma cell viability – HepG2, calcein-AM fluorescence, 48 h, basal, profiling panel (AID 1164). Further: test concentration not given here. The conditions noted are these: higher = more signal.
A short description of assay [6]: compound effects on multiple myeloma cell viability – MM1S, calcein-AM fluorescence, 48 h, basal, profiling panel (AID 1165).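 Further: viability of MM1S multiple myeloma cells under basal unstimulated conditions; test concentration not given here.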 The following applies: higher = more signal.
Assay [7] is described as follows: calcein-AM signal in unstimulated myeloma cells – cell-based, calcein-AM fluorescence, 48 h, PK04 Diversity Set, profiling panel (AID 1166).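 Further: cells grown under basal conditions without added stimulus; test concentration not given here.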 The following applies: RPMI8226 myeloma viability, higher = more signal.
A short description of assay [8]: JC-1 mitochondrial signal, unstimulated HepG2 cells – cell-based, JC-1 fluorescence, 24 h, 100 nL compound, profiling panel (AID 1167). Further: test concentration not given here. The conditions noted are these: HepG2 mitochondrial potential, higher = more signal.
Assay [9] can be described thus: JC-1 mitochondrial signal, unstimulated adipocytes – cell-based, JC-1 fluorescence, 3T3-L1 adipocytes, 24 h, 100 nL compound, profiling panel (AID 1168). Further: test concentration not given here. The following applies: JC-1 mitochondrial fluorescence, higher = more signal, called active from +8 up or from −8 down.
Assay [10] can be described thus: JC-1 mitochondrial signal, unstimulated myeloma cells – cell-based, JC-1 fluorescence, RPMI8226, 24 h, 100 nL compound, profiling panel (AID 1169). Further: test concentration not given here. The following applies: JC-1 mitochondrial potential fluorescence, higher = more signal.
A short description of assay [11]: JC-1 mitochondrial signal, unstimulated MM1S myeloma – cell-based, JC-1 fluorescence, 24 h, 100 nL compound, profiling panel (AID 1170). Further: test concentration not given here. The following applies: MM1S mitochondrial potential, higher = more signal.
Assay [12] in a line: resazurin metabolic signal in A549 cells – cell-based, resazurin fluorescence, 24 h, PK04 Diversity Set, profiling panel (AID 1171). Further: test concentration not given here. The following applies: A549 viability, higher = more signal, called active from +8 up or from −8 down. Background: Alamar Blue is a resazurin reagent that responds to reducing activity.
The nature of assay [13]: resazurin metabolic signal in HepG2 cells – cell-based, resazurin fluorescence, 24 h, PK04 Diversity Set, profiling panel (AID 1172). Further: test concentration not given here. The conditions noted are these: HepG2 viability, higher = more signal.
Assay [14] in a line: budding yeast growth changes without added modifier – OD600, strain BY4716, 24 h, basal condition, primary screen (AID 1173). The conditions noted are these: S. cerevisiae BY4716 growth, OD600, 24 h; higher = more signal, called active from +8 up or from −8 down.
Assay [15] in a line: viability profiling in MM1S myeloma cells – cell-based, resazurin fluorescence, basal, 24 h, PK04 Diversity Set, profiling panel (AID 1174). Further: test concentration not given here. The conditions noted are these: higher = more signal, called active from +8 up or from −8 down.
The target in assay [16] is Dihydroorotate dehydrogenase (quinone), mitochondrial (Plasmodium falciparum (isolate 3D7)) (UniProt Q08210). In words: inhibition of P. falciparum DHODH – biochemical, C-terminal His tag, absorbance 600 nm, primary screen (AID 1175).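 Further: recombinant parasite enzyme with a five histidine tag at its C terminus; test concentration not given here.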 The following applies: PfDHODH enzyme, DCIP absorbance 600 nm; higher = more signal, called active from +8 up or from −8 down.
The nature of assay [17]: growth modulation of vineyard yeast isolate – strain RM11-1a, OD600, basal, 24 h, primary screen (AID 1177).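 Further: cultures grown under basal conditions with no added stressor; test concentration not given here.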 The conditions noted are these: S. cerevisiae RM11-1a growth, OD600, 24 h; higher = more signal, called active from +8 up or from −8 down.
Assay [18] is described as follows: growth of efflux-deficient E. coli DRC39 – strain DRC39, OD650, 24 h, E. coli filamentation inducers, primary screen (AID 1178).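 Further: growth measured as culture turbidity by optical density at 650 nm; test concentration not given here.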 The following applies: E. coli DRC39 acrAB, higher = more signal, called active from +8 up or from −8 down.
A short description of assay [19]: growth of efflux-deficient E. coli DRC39 – strain DRC39, OD650, 48 h, E. coli filamentation inducers, primary screen (AID 1179).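 Further: screen aims at cell division blockers that make cells filament.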 The following applies: E. coli DRC39 delta-acrAB growth, higher = more signal, called active from +8 up or from −8 down.
Assay [20] can be described thus: viability profiling in RPMI8226 myeloma cells – cell-based, resazurin fluorescence, basal, 24 h, PK04 Diversity Set, profiling panel (AID 1180).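 Further: RPMI8826 multiple myeloma cell line at 5000 cells per well; test concentration not given here.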 The conditions noted are these: higher = more signal.

Active and inactive are the calls of the source.

Sequence of NADPH oxidase 4 (Homo sapiens) (Q9NPH5 whole entry, looked up): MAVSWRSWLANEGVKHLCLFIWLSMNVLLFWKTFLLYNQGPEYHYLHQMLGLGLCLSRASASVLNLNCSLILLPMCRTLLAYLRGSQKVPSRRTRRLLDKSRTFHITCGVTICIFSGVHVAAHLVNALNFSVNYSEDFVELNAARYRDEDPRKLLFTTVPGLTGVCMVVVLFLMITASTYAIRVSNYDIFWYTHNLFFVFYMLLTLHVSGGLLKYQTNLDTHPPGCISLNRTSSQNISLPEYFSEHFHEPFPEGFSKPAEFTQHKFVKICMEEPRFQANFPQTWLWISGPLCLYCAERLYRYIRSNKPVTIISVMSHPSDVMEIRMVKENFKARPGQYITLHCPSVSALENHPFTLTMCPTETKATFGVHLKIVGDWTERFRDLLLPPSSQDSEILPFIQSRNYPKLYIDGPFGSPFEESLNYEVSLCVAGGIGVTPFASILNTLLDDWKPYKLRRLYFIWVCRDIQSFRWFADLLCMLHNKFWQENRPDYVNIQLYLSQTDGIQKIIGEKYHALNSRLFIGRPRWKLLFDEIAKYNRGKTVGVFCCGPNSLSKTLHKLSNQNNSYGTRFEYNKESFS
Sequence of Dihydroorotate dehydrogenase (quinone), mitochondrial (Plasmodium falciparum (isolate 3D7)) (Q08210 whole entry, looked up): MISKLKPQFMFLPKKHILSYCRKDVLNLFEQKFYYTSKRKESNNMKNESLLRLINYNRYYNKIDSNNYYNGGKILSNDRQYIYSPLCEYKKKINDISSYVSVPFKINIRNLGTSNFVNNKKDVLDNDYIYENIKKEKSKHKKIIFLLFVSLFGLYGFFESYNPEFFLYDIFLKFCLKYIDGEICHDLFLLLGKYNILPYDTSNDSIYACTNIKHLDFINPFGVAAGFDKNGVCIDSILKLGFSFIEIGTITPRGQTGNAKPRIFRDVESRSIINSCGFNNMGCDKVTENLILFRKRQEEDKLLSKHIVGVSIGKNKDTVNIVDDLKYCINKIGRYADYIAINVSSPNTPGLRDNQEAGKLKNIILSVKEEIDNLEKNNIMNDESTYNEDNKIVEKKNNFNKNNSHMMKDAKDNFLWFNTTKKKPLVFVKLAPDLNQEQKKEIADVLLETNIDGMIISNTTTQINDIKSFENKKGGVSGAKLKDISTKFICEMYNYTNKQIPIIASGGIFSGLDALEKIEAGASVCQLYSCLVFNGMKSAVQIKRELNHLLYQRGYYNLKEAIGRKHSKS
Sequence of NADPH oxidase 5 (Homo sapiens) (Q96PH1 whole entry, looked up): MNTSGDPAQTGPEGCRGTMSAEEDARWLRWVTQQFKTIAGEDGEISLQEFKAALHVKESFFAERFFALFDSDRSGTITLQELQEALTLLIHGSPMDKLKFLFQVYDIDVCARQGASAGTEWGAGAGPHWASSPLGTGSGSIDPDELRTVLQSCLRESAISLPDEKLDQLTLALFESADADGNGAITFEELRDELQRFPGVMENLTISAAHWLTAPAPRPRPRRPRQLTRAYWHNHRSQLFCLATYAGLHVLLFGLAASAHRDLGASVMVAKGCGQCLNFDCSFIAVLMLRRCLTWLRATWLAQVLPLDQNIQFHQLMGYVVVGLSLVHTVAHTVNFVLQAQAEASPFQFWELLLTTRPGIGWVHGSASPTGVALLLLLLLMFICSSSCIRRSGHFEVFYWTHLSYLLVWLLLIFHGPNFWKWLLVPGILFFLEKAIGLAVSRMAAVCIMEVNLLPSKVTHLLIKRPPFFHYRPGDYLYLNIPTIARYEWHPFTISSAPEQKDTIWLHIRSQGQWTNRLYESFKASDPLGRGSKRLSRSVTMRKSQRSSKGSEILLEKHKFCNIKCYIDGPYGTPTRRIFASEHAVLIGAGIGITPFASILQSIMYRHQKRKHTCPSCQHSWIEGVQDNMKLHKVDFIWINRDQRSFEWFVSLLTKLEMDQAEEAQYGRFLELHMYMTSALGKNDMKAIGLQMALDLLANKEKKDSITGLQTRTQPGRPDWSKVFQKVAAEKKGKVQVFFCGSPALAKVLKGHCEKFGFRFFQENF

Turning to `CCOC(=O)C[C@H]1[C@H](OC(=O)c2cc3ccccc3oc2=O)[C@@H](NC(=O)c2ccccc2)c2cc(OCCCO)ccc2N1C(=O)Cc1ccc(OC)cc1`, the z-score is 0.106 (inactive) in [1]; 0.874 in assay [2]; -0.0571 in assay [3]; 2.5 in assay [4]; -0.382 in assay [5]; 0.497 in assay [6]. Further, the z-score in assay [7] is -1.86; in [8], 1.66; in assay [9], 0.965 (inactive); in assay [10] it was -0.295; in assay [11] it was 1.13; in [12], -0.53 (inactive). The z-score is -0.259 in assay [13]; -1.99 (inactive) in [14]; 0.757 (inactive) in assay [15]; -0.859 (inactive) in assay [17]; 3.23 (inactive) in assay [18]; 1.78 (inactive) in assay [19]. Further, in assay [20], the z-score is 0.625. In [16], the composite z-score was -2.68 (inactive).

In the case of `COc1ccc([Si](C)(C)[C@H]2[C@H](CC(=O)N3Cc4ccccc4C[C@H]3CO)O[C@@]3(C(=O)N(Cc4cccc(N5C(=O)COc6ccccc65)c4)c4ccccc43)[C@@H]2C)cc1`, the z-score in assay [1] is -0.307 (inactive); in assay [2] it was -2.34; in assay [3], 0.486; in [4] it was 1.8; in [5], -0.0432; in [6], -0.227. The z-score was -1.19 in assay [7]; 2.09 in assay [8]; 0.335 (inactive) in assay [9]; -1.15 in [10]; 0.424 in assay [11]; -0.987 (inactive) in [12]. Further, the z-score in [13] was -0.593; in [14], -0.855 (inactive); in assay [15] it was -1.11 (inactive); in assay [17] it was 2.03 (inactive); in assay [18], 1.48 (inactive); in assay [19] it was -0.185 (inactive). In addition, the z-score in assay [20] was -0.668. For the same compound, in [16], the composite z-score was -0.0999 (inactive).

With `CC(C)[C@@H](C(=O)O)n1cc(-c2ccccn2)nn1`, the z-score in [1] is 0.242 (inactive); in assay [2], -0.24; in assay [3], -0.137; in assay [4] it was 1.05; in assay [5], 0.106; in [6] it was -0.0169. Also, the z-score was 0.516 in [7]; 0.422 in assay [8]; 0.592 (inactive) in assay [9]; -0.276 in assay [10]; 0.414 in assay [11]; 0.756 (inactive) in [12]. Besides, the z-score in assay [13] was 0.735; in assay [14], -1.37 (inactive); in [15] it was 1.11 (inactive); in [17], -0.52 (inactive); in assay [18], 1.87 (inactive); in assay [19] it was 1.17 (inactive). Further, the z-score in [20] turned out to be 0.386. In [16], the composite z-score was -0.206 (inactive).

As to `CC(C)C(CO)N1C(=O)[C@@H]2C3C(=O)OCCC/C=C\[C@H]3OC23C=CCN(C(C)C)C(=O)[C@@H]13` (stereo not given in full), the z-score in assay [1] was 0.527 (inactive); in assay [2] it was 1.56; in [3], 0.136; in [4], 0.492; in assay [5], -0.345; in assay [6], 0.239. For the same compound, the z-score was -0.0156 in assay [7]; 0.271 in [8]; -0.0599 (inactive) in [9]; -0.524 in assay [10]; 1.05 in assay [11]; 0.735 (inactive) in assay [12]. Besides, the z-score in [13] is 0.997; in assay [14], -0.953 (inactive); in assay [15], 0.814 (inactive); in assay [17], -1.36 (inactive); in assay [18], 1.66 (inactive); in assay [19] it was 1.26 (inactive). The same compound gave a z-score in [20] of 1.53. For the same compound, the composite z-score in [16] was -0.848 (inactive).

As for `CCCC[C@@H](O)C1=C(C)C[C@H]2C(=O)N(C)C(=O)[C@H]2[C@H]1CO`, the z-score in assay [1] is 0.914 (inactive); in [2], 0.794; in [3], 2.36; in [4], -0.552; in [5] it was 0.257; in assay [6], 0.0991. For the same compound, the z-score in [7] was -0.0268; in [8], 1.2; in assay [9], 1.01 (inactive); in [10], -0.363; in assay [11], 0.613; in assay [12] it was 0.199 (inactive). Further, the z-score is 0.648 in [13]; -3.48 (inactive) in assay [14]; 0.987 (inactive) in [15]; -1.09 (inactive) in assay [17]; 2.71 (inactive) in assay [18]; 1.75 (inactive) in [19]. This compound registered a z-score in assay [20] of 1.03. In assay [16], the composite z-score was 0.312 (inactive).

On to `C=C(COC)C(=O)CC[C@H](OC(=O)c1ccccc1-c1ccccc1C(=O)O)c1ccccc1OCCO`, for which the z-score in assay [1] was 0.0678 (inactive); in assay [2] it was -1.57; in assay [3], 0.341; in assay [4], 0.819; in assay [5], -0.927; in assay [6] it was -1.41. Moreover, the z-score is 0.0361 in assay [7]; 0.618 in assay [8]; 0.819 (inactive) in assay [9]; -0.437 in [10]; 0.24 in assay [11]; 0.283 (inactive) in assay [12]. Besides, the z-score in [13] is 0.365; in assay [14], -1.26 (inactive); in assay [15], 0.732 (inactive); in assay [17], -0.524 (inactive); in assay [18], 1.54 (inactive); in [19], 0.515 (inactive). Besides, the z-score in assay [20] came to 0.439. For the same compound, in assay [16], the composite z-score was -1.46 (inactive).

As to `COC(=O)C1=CC(CCCO)=CC(C2CC2)N(Cc2cc3c(cc2Br)OCO3)C=C1C(=O)OC` (stereo not given), the z-score in assay [1] is 1.24 (inactive); in [2], 1.91; in assay [3], 0.589; in assay [4], 1.19; in assay [5] it was 0.489; in assay [6] it was 0.0635. Further, the z-score in assay [7] was 0.627; in [8] it was 1.1; in [9] it was 0.857 (inactive); in [10], -0.147; in assay [11] it was 1.28; in [12] it was 0.565 (inactive). For the same compound, the z-score in [13] was 0.365; in assay [14] it was -1.81 (inactive); in [15] it was 1.06 (inactive); in assay [17] it was -0.847 (inactive); in assay [18], 0.489 (inactive); in assay [19] it was -0.0093 (inactive). Also, the z-score in assay [20] turned out to be 1.45. Also, in assay [16], the composite z-score was -0.509 (inactive).

As to `Cc1ccc(N2C(=O)c3ccccc3[C@](C)(C(=O)NC3CC3)[C@@H]2c2ccc(CO)cc2)nc1`, the z-score in [1] was 0.504 (inactive); in assay [2], 0.398; in [3], 0.434; in assay [4], 0.995; in assay [5], 0.0786; in assay [6] it was 0.47. Moreover, the z-score in assay [7] is 0.442; in assay [8], 0.587; in assay [9], -0.73 (inactive); in assay [10], 0.36; in [11], 0.259; in assay [12], 1.1 (inactive). Moreover, the z-score in assay [13] is 0.403; in assay [14], -1.76 (inactive); in assay [15], 1.55 (inactive); in assay [17] it was -0.224 (inactive); in assay [18], 0.256 (inactive); in assay [19], 0.143 (inactive). The compound also registered a z-score in assay [20] of 1.51. For the same compound, in assay [16], the composite z-score was 0.0264 (inactive).
